From PubChem
HSF1 activator – increases HSF-1 driven luciferase reporter signal. activation, % at 9 µM. 1.7% of 300,000 active. NIH3T3-HGL HSF-1 luciferase reporter, MG132, 8 h; 100% = twice DMSO control signal;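 active = mean replicate activation of at least 50% with a set share of replicates each reaching 50%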;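 also: 0% = median of the neutral control wells and 100% = twice that signal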
MPTP inh – blocks calcium-induced mitochondrial swelling. isolated mouse mitochondria, Ca2+ swelling absorbance, 30 min. inhibition, % at 10 µM. 1.4% of 360,000 active;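 active = inhibition of 50% or more, scaled per plate between neutral and stimulator controls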;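 also: 0% = DMSO wells given calcium and 100% = 1 mM EGTA wells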
HSP90 inh – inhibitors of HSP90 luciferase refolding in rabbit reticulocyte lysate; luciferase refolding luminescence, 3 h; inhibition, % at 5.6 µM; 0.91% of 290,000 active;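 active = inhibition above the screen-wide mean plus 3 SD, computed separately per campaign, cut at about 16% in these data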;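 also: 0% = DMSO wells and 100% = 60 µM geldanamycin wells; inhibitors lower the luminescence because luciferase stays unfolded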
Platelet DG rel – modulates dense granule release in human platelets; human platelet-rich plasma, SFLLRN dense granule ATP release, luminescence; inhibition, %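 (compounds screened at 7.5 µM in platelet-rich plasma)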; 0.22% of 300,000 active;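 active = mean replicate score, as percent of positive control, at or above 50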
dFosB act – mouse delta FosB homodimer activation; P13346; purified delta FosB, TAMRA-CDK5 oligo fluorescence polarization; percent of positive-control signal above neutral wells; activation, % at 25 µM; 0.99% of 340,000 active;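 active = mean activation above about 17%, with every replicate also reaching it, limit read from the data, passing the limit was not always enough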
Target sequence (P13346 whole entry, looked up): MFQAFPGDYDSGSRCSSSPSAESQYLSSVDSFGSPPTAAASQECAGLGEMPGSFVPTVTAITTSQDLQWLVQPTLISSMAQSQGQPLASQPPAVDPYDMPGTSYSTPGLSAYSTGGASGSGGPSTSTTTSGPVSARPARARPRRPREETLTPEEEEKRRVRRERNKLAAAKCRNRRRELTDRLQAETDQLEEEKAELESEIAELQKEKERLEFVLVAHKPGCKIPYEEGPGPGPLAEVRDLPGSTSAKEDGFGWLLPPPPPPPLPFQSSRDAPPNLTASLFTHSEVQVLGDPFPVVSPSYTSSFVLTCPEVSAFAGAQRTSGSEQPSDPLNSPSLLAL
HSF1 inh – HSF1 inhibition; 0.77% of 300,000 active; activity change, negative = inhibition, % at 7.5 µM (by protocol); NIH3T3-HGL HSE-luciferase, MG132-induced, luminescence 8 h; stronger effect = lower value;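 active = more than half of replicate wells show activity change below -50%, luminescence cut by over half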;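 also: luciferase reports HSF-1 transcriptional activity via heat shock element; 0% = median of DMSO wells and -100% = zero luminescence signal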
The depositor's hits bear a star; / = not tested or not shown. This is a sample that favours compounds with a hit; in the whole collection about 4.9% have one here.

SMILES	HSF1 activator	MPTP inh	HSP90 inh	Platelet DG rel	dFosB act	HSF1 inh
O=C(CSc1ccc(Br)cc1)Nc1ccccc1N1CCOCC1	-82	0	1	-7	-12	-77*
CNC(=O)c1ccc(S(=O)(=O)c2ccc(Cl)cc2)c(NC(C)=O)c1	-28	-1	0	/	-4	-10
O=C(Nc1ccc2c(c1)OCCO2)c1ccc(Br)s1	44	1	12	5	-2	8
CN(C)c1cccc(/C=C(\C#N)c2ccccc2)c1	63*	0	2	-9	-7	36
Cc1cccc(CCNC(=O)CCNC(=O)Cn2ccc3ccccc3c2=O)c1	7	1	2	13	5	7
O=C(/C=C/Nc1ccc(Oc2ccccc2)cc1)c1ccco1	-14	0	0	53*	-2	-16
COc1ccc2c(c1)CCc1c(C(=O)N(C)c3ccccc3)noc1-2	69*	2	2	-8	-5	37
COC(=O)c1cc(S(=O)(=O)C(C)C)c(S(C)=O)s1 (stereo not drawn)	90*	0	5	4	1	53
CCN(CCCn1c(=S)[nH]c2ncccc2c1=O)c1ccccc1	21	0	-1	-4	-5	6
CC1Oc2ccccc2N(CC(=O)NCc2ccccc2)C1=O (stereo not drawn)	-90	0	7	-2	-10	-88*
CCOC(=O)CC(=O)CSCC(=O)Nc1ccc(C)cc1	86*	0	1	4	-7	40
COc1ccc(-c2cn3ccccc3n2)cc1OC	12	-2	3	7	-4	16
Cc1cc(C)cc(OC(=O)CCN2C(=O)c3ccccc3C2=O)c1	-6	-2	0	-9	-2	-5
Nc1nnc(COc2ccc(Br)cc2Br)s1	92*	0	0	-12	-5	46
COCCN(Cc1ccc(OC)cc1)c1c(C)nc2ccc(C(=O)NCCc3c[nH]c4ccccc34)cn12	/	0	/	/	/	/
O=C(Nc1ccccc1)c1ccsc1	1	2	-1	-3	-4	-4
Cc1cccc(C)c1N1CCN(C(=O)Nc2ccc3c(c2)OCCO3)CC1	-51	5	-5	3	-2	-48
C=CCNC(=O)N1CCC(n2nccc2NC(=O)CCCc2ccccc2)CC1	8	-1	-3	-35	2	0
COc1ccc(S(=O)(=O)N2CCCCCC2)cc1C(=O)OCC(=O)NC(C)(C)C	-75	1	3	-2	1	-68*
CC(C)c1cc(Cn2c3ccccc3c(=O)n2C(C)Cn2cc(CCCC#N)nn2)on1 (stereo not drawn)	/	-1	/	/	/	/
COc1ccc(CNc2nc3ccccc3n2CCN2CCOCC2)cc1	-21	-1	2	5	2	6
C(=N\Nc1ccccn1)/c1c[nH]c2ccccc12	251*	3	0	2	0	177
CC1CCCCN1S(=O)(=O)c1ccc(C(=O)Nc2ccccc2-c2nc3ccccc3s2)cc1 (stereo not drawn)	-7	-1	-3	19	-3	-9
COc1ccc(C(C)(O)c2nc(-c3cccc(NC(C)=O)c3)cs2)cc1 (stereo not drawn)	/	-1	/	/	/	/
COc1cc(NC(=O)c2ccccc2Cl)ccc1NC(=O)c1ccco1	71*	7	3	-6	-12	55
SMILES	HSF1 activator	MPTP inh	HSP90 inh	Platelet DG rel	dFosB act	HSF1 inh
COC(=O)c1ccc(CN2CCN(CCc3ccccc3)C(CCO)C2)cc1 (stereo not drawn)	-78	1	-3	13	-7	-72*
O=[N+]([O-])c1ccc(Nc2ccc(F)cc2)cc1	-84	3	1	-1	3	-81*
O=C(c1ccco1)N(Cc1cc2ccccc2[nH]c1=O)C1CCCCC1	-85	0	3	-6	-6	-82*
Cc1ccc(OCC(=O)c2cc(C)n(CC(F)(F)F)c2C)c([N+](=O)[O-])n1	-7	0	-3	-15	-12	-6
CCOc1ccccc1-c1cc(C(=O)N/N=C/c2ccc(O)c(OC)c2)c2ccccc2n1	11	0	1	16	25*	4
O=C(O)CSc1nc(-c2ccccc2)nc2c1oc1ccccc12	-74	1	1	3	-35	-68*
O=C(CCN1C(=O)/C(=C\c2ccc(F)cc2)SC1=S)Nc1ccccc1	6	3	0	20	-2	-1
COc1ccc2nc(NC(=O)Nc3ccccc3)sc2c1	31	4	13	0	2	7
CCOC(=O)C1(C)CCCN1C(=O)c1ccc2ccccc2c1 (stereo not drawn)	/	0	/	/	/	/
COc1ccc(C(=O)Nc2ccc(N3CCCC3)cc2)cc1	12	1	2	-6	29*	7
Cc1cc(SCC(=O)N/N=C/c2ccc(O)c(O)c2)nc2ccccc12	5	1	-5	13	-8	3
Cc1csc(NC(=O)/C=C/c2ccco2)n1	57*	0	1	-18	-7	24
CC(C)c1ccccc1NC(=O)C1CC(=O)N(C2CCCC2)C1 (stereo not drawn)	-28	2	-4	6	2	-3
COc1ccccc1OCCNc1nc2c(c(=O)n(C)c(=O)n2C)n1C	-10	0	-1	-2	-4	-4
O=C(CSc1nnc(NC(=O)C2CC2)s1)Nc1ccc(F)cc1	29	0	2	-5	10	13
Cc1ccc2c(c1)c(C)c(C)n2CC(O)Cn1nc(C)c(Br)c1C (stereo not drawn)	57*	3	0	0	-9	30
CCCCCC(=O)Nc1ccc2oc(-c3cccnc3)nc2c1	32	5	-2	12	1	1
O=C1CCN(Cc2ccccc2)C(=S)N1	/	1	/	/	-1	/
CCc1ccc(C2=NN(C(C)=O)C(c3ccco3)C2)cc1 (stereo not drawn)	74*	-2	1	3	-9	33
Clc1ccc(-c2nnc(CCc3ccccc3)o2)c(Cl)c1	69*	2	0	0	-2	35
CCOc1ccc(/C=C2/SC(=S)N(CCC(=O)Nc3ccc(C(=O)O)cc3)C2=O)cc1	4	4	0	-6	48*	-1
COc1cccc(CNC(=O)c2cc(S(=O)(=O)N3CCOCC3)cn2C)c1	0	0	1	51*	-11	-1
O=C(COC(=O)/C=C/c1cccc([N+](=O)[O-])c1)NCc1ccco1	200*	-1	2	-2	-3	181
